# MCF10A rereplic = DNA re-replication induction in MCF 10a cells; MCF 10A DNA re-replication, Hoechst nuclear intensity, 48 h; Potency, µM (series often up to 46.1 µM), hits mostly activators; hit rate 2.9% among 350,000; AID 624296; further: nearly all actives have a fitted effect of over 50% in size
# SW480 rerep = DNA re-replication induction in SW480 cells; SW480 DNA re-replication, Hoechst DNA content imaging, 48 h; Potency, µM (highest dose often 46.1 µM), hits mostly activators; hit rate 1.8% among 340,000; AID 624297; further: nearly all actives have a fitted effect of over 55% in size
#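 Image-based read-out: total Hoechst fluorescence of nuclei (405 nm excitation, 500-530 nm emission), with hits raising the fraction of high-intensity nuclei. SW480 colon cells incubated 48 hr with compounds at 37 C.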
# Vif-APOBEC3F blk = inhibitors of Vif-A3F interaction | AID 602313 | HeLa A3F-eYFP + Vif (tagged APOBEC3F with the HIV-1 protein that degrades it), YFP fluorescence increase | hit rate 0.2% among 390,000 | Potency, µM (titrated, usually from 46.1 µM); further: nearly all actives have a fitted effect of over 65% in size
#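 HeLa cells stably expressing A3F-eYFP plus Vif, plated and incubated overnight at 37 deg C, then exposed to compounds overnight at 37 deg C. Blocked degradation read as raised yellow fluorescence (Ex 488/Em 500-530).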
# Vif-APOBEC3G blk = inhibitors of Vif-APOBEC3G interaction. hit rate 0.076% among 410,000. HeLa A3G-eYFP + Vif (tagged APOBEC3G with the HIV-1 protein that degrades it), YFP fluorescence, overnight. Potency, µM (titrated, usually from 46.1 µM), actives largely listed as inhibitors. Q9HC16. AID 602310; further: nearly all actives have a fitted effect of over 60% in size
# Target sequence (Q9HC16 whole entry, looked up): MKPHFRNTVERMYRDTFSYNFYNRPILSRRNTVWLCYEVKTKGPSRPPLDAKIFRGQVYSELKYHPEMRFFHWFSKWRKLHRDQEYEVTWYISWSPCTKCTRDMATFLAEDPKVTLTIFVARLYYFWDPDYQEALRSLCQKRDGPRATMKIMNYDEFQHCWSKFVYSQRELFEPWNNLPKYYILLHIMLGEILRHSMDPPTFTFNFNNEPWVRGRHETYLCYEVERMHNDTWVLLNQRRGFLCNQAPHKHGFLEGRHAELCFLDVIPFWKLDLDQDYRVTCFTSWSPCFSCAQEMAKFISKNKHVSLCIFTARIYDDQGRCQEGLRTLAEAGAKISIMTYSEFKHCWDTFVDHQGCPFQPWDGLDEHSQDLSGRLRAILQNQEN
#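 HeLa cells stably expressing Vif and C-terminally eYFP-tagged A3G, seeded overnight at 37 deg C, then exposed to compound by pintool overnight at 37 deg C. Rise in yellow fluorescence (Ex 488/Em 500-530, Acumen) marks blocked Vif-driven A3G degradation.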
# IL-1B inflam inh = inflammasome signaling inhibition, IL-1 beta readout | hit rate 4.7% among 360,000 | THP-1 LPS/ATP IL-1B secretion, AlphaLISA, 16 h; hits give low values | activity change, % at 57.5 µM; in the data active means activity change below about -50%; inconclusive means mostly about -30% to -49%
#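 THP-1 cells pretreated 1 hr with compounds (up to 57.5 uM final), then stimulated with LPS (250 ng/mL final) plus ATP (1.25 mM final); secreted IL-1B measured by AlphaLISA after 16 hr, decreased signal indicating inhibition.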
# Giardia killer = kills Giardia lamblia | Giardia lamblia trophozoite viability | activity change, % at 7.66 µM, hits read low | hit rate 0.15% among 340,000; in the data active means activity change below about -80%; inconclusive means between about -30% and that limit;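 further: parasites exposed to compound for two days anaerobically before the ATP read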
#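 Compounds were tested on trophozoites seeded at 100 cells/well and held 48 hrs at 37 deg C anaerobically. An ATP-based luminescent kit measured the remaining live cells.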
# Hits are given with their value; . = inactive; ? = inconclusive; / = not tested or not shown. Only some compounds are listed: those with a hit (about 6.9% of all), similar ones and a draw of the others. Unless noted, the call rests on the fitted dose curve; in most records, active means well fitted curve in the direction sought with a large enough effect; inconclusive means small, poorly fitted or top-dose-only effect, or another doubt; inactive means no such curve, though single readings can be large; an effect the other way counts as inactive or inconclusive.
SMILES,MCF10A rereplic,SW480 rerep,Vif-APOBEC3F blk,Vif-APOBEC3G blk,IL-1B inflam inh,Giardia killer
CCOc1ccccc1C1NC(=O)NC(C)=C1C(=O)OC1CCCCC1 (configuration not stated),.,?,.,.,-68,.
CC(C)(C)c1ccc(OCCCNCc2ccccc2)cc1,23.1µM,23.1µM,.,.,-102.3,.
Clc1cc(Br)ccc1OCCOCCN1CCCC1,?,?,.,.,-91,.
O=C(Nc1nc(-c2ccc(Cl)cc2)cs1)C1=COCCO1,?,.,.,.,-84,.
O=C(N/N=C/c1ccc(-c2ccc([N+](=O)[O-])cc2)o1)C(O)c1ccccc1 (configuration not stated),.,?,.,.,-249,.
Cc1ccc(C(=O)N2CCN(c3cccc(Cl)c3)CC2)cc1-n1c(C)nc2cccnc21,/,/,.,.,/,/
CCCCCCCNC(=O)C1(CC2CC(c3cccc(Br)c3)=NO2)CCN(C(=O)C2(C)CC2)CC1 (configuration not stated),?,.,.,.,-59,.
C[n+]1cccc2ccc3c(c21)OC(N)=C(C#N)C3c1ccccc1 (configuration not stated),.,.,.,.,/,.
CCOC(=O)c1[nH]c2ccc(F)cc2c1NC(=O)CN1CCN(C/C=C/c2ccccc2)CC1,15µM,?,.,.,-79,.
CC(NC(=O)Cn1c(=O)oc2cc(S(=O)(=O)NCc3ccccc3)ccc21)c1ccccc1 (configuration not stated),/,/,.,.,/,/
COc1ccc(C(=O)/C=C/C(=O)N(CC(=O)NC2CCCCC2)CC2CCCO2)c(O)c1 (configuration not stated),12µM,.,.,?,-98,.
COc1ccc(C2CC(c3ccccc3)=NN2c2ccc(S(N)(=O)=O)cc2)cc1 (configuration not stated),0.581µM,16.4µM,.,.,?,.
COc1ccc(C(=O)/C=C/C(=O)N(CC(=O)NC2CCCCC2)Cc2ccccc2)c(O)c1,?,6.5µM,.,.,-100,.
CCCCC(CC)Cn1c(N)c(C#N)c2nc3ccccc3nc21 (configuration not stated),.,9.2µM,?,.,.,.
N#C/C(=C\c1ccc(-c2cc(Cl)ccc2Cl)o1)C(=O)Nc1ccccc1C(=O)O,/,/,.,.,/,/
COc1cccc(NC(=O)N2CCN3CCCCC3C2)c1 (configuration not stated),/,/,.,.,/,/
O=C1NC[C@H](CCCCN2C[C@H](Cc3ccccc3)N(CCC3CCCCC3)C(=O)C2=O)N(CCc2ccccc2)C1=O,/,/,/,/,-72,/
O=C(c1ccc2c(c1)N(Cc1cccc(Cl)c1)C(=O)c1ccccc1S2(=O)=O)N1CCc2ccccc21,/,/,.,.,/,/
O=C/C(=C\Nc1ccc(Br)cc1)c1nc2ccccc2o1,.,.,.,.,.,.
CN(C)S(=O)(=O)c1ccc(NC(=O)CSc2ncnc3ccccc23)cc1,.,.,.,.,-101.6,.
CC(C)c1ccc(NC(=O)c2ccc(F)c(S(=O)(=O)N3CCc4ccccc4C3)c2)cc1,/,/,.,.,/,/
Cc1sc2ncnc(Sc3nnnn3-c3ccc(Cl)cc3)c2c1C,?,?,.,.,-70,.
CCOC(=O)c1cc(S(=O)(=O)N2CCN(c3cc(C)ccc3C)CC2)[nH]n1,/,/,.,.,/,/
Cc1cccc(NCc2cc(Cl)ccc2O)n1,.,.,.,.,-79,.
CCC(OCC(O)CN1CCN(CCN2C(=O)c3cccc4cccc(c34)C2=O)CC1)c1ccccc1 (configuration not stated),.,.,.,.,-92.0,.
SMILES,MCF10A rereplic,SW480 rerep,Vif-APOBEC3F blk,Vif-APOBEC3G blk,IL-1B inflam inh,Giardia killer
CCOC(=O)c1c(NC(=O)COc2ccc(Cl)cc2C)sc(C(C)=O)c1C,/,/,.,.,/,/
COc1ccc(/C=N/NC(=O)c2cc(-c3ccccc3OC(C)C)nc3ccccc23)cc1CN1CCOCC1,8.2µM,.,.,.,?,.
O=c1oc2ccc3ccccc3c2cc1-c1nc2ccccc2o1,?,18.4µM,?,.,.,.
CC(C)C[C@@H]1NC(=O)[C@H](Cc2ccccc2)N(C)C(=O)[C@H](C)NC(=O)c2ccccc2NC(=O)[C@H](Cc2ccc(O)cc2)N(C)C1=O,.,.,.,.,.,.
Cc1cccc(-c2oc3ccc(-c4ccc5c(c4)OCO5)cc3c2/C=C/c2ccc(N)cc2)c1,?,16µM,.,.,.,.
CSC1=C(C#N)C(c2ccccc2Cl)C2=C(N1)c1ccccc1C2=O (configuration not stated),?,.,?,.,-98,.
COc1cc(OC)c2c(-c3cccc(-c4sccc4C(C)=O)c3)cc(=O)oc2c1,0.651µM,6.51µM,.,?,.,.
Cc1ccc(OCCOc2cccc(Br)c2)c([N+](=O)[O-])n1,?,.,.,.,-71.2,.
COC(=O)c1ccc(C(NC(=O)OCc2ccccc2)/C(F)=C/[C@@H](C)C(=O)NCc2ccc(OC)c(OC)c2)cc1 (some centres not stated),?,16µM,.,.,.,.
Cc1ccc(NS(=O)(=O)c2cc(C(=O)NCCSC3CCCCC3)ccc2C)cc1,?,.,.,.,-57.4,.
O=C(NC(Cc1ccccc1)c1nc2ccccc2[nH]1)c1ccc(Cl)c([N+](=O)[O-])c1 (configuration not stated),?,?,.,.,-165,.
Cn1c2ccccc2c(=O)c2cc(NCCCN3CCOCC3)ccc21,?,.,.,.,?,.
Cc1cc(-n2c(C)cc(C(=O)CSc3nnc4sc5ccccc5n34)c2C)no1,.,.,.,.,.,.
Cc1ccccc1OCC(=O)N/N=C/c1cccc(Oc2ccc([N+](=O)[O-])cc2[N+](=O)[O-])c1,.,?,.,.,-96.4,.
COC(c1ccccc1)c1nnc(CCC(=O)N(C)CCOc2ccccc2)o1 (configuration not stated),.,.,.,.,-59.3,.
O=C(NCc1cccnc1)c1ccc(COc2ccccc2Br)o1,.,.,.,.,?,.
CCOc1cccc(C2C=C(c3ccc4c(c3)OCO4)NC(c3ccccc3F)N2)c1O (configuration not stated),/,/,/,.,/,?
CC1(C)CC(=O)/C(=C\c2cccc([N+](=O)[O-])c2)C(C)(C)N1,?,?,.,.,-82,.
Cc1c(/C=N/NC(=O)COc2ccccc2[N+](=O)[O-])c2ccccc2n1C,.,?,.,.,.,.
Nc1ccc(/C=C2\C=Cc3ccccc32)cc1,/,/,/,.,/,/
S=C(Nc1ccc(Cl)cc1)NC1CCCCC1,.,.,.,.,.,.
Cc1nc2ccc(NC(=S)N3CCOCC3)cc2nc1C,.,.,.,.,.,.
COc1ccc(Nc2cc(C)nc3ccc(OC)cc23)cc1,.,.,.,.,-101,.
